Screens as filed in PubChem.
Only some compounds are listed: those with a hit (about 7.5% of all), similar ones and a draw of the others.
FLuc modulator = inhibits or activates purified firefly luciferase, miR-21 counter-screen; P08659; purified FLuc, Km substrates, luminescence inhibition; Potency, µM (series often up to 57.5 µM), inactives show at the highest dose activity change, negative = inhibition, most hits filed as inhibitors; actives 6.9% (n = 360,000); AID 588342;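 also: plate controls were vehicle for no effect and reference inhibitor for full effect; nearly all actives have a fitted effect of over 55% in size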
Target sequence (P08659 whole entry, looked up): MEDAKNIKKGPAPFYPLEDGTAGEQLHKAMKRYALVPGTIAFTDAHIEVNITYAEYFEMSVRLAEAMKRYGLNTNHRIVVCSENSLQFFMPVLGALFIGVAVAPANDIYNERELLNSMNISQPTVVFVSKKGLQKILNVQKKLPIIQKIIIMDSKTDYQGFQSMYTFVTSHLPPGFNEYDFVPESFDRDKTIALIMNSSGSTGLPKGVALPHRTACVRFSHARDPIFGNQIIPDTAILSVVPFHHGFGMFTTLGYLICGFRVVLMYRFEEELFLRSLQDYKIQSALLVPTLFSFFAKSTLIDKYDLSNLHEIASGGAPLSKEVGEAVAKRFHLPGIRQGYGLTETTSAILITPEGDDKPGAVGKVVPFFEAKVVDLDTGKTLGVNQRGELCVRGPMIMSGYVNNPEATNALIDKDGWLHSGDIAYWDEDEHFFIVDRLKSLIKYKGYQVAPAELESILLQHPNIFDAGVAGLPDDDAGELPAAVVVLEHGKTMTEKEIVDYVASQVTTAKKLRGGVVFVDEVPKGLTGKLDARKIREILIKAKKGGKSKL
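Purified P. pyralis luciferase (10nM final) with 10uM D-luciferin and 10uM ATP (Km levels) in 50mM Tris acetate pH 7.5, 10mM Mg acetate, 0.01% Tween-20, 0.05% BSA; qHTS 6-point titration, ~60 µM downward; luminescence read.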
SMN2 splice enh = enhancers of SMN2 splice variant expression; HEK293 SMN2-luciferase splicing reporter, luminescence, 30-36 h; Potency, µM (doses to about 46.1 µM), for the others: at the top dose activity change, positive = activation, most hits filed as activators; actives 2.8% (n = 210,000); AID 1458; also: % of control where 0% means no effect; nearly all actives have a fitted effect of over 55% in size
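qHTS luciferase splicing reporter: luminescence rises when SMN2 exon 7 is included in transfected HEK293 cells. Compound exposure lasted 30-36 h at 37C, with 4.5 mM final sodium butyrate as control, followed by a ONE-Glo read.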
NPC1 promoter act = NPC1 promoter activation; AID 485313; actives 2.4% (n = 320,000); Potency, µM (top dose mostly 9.22 µM), for the others: top-dose activation, actives largely listed as activators; Huh7 NPC1 promoter luciferase reporter, 24 h; also: % of control where 0% means no effect; nearly all actives have a fitted effect of over 60% in size
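Luciferase expression driven by the NPC1 promoter was measured in stably transfected Huh7 cells after a 24 h compound incubation, using a luciferase reagent and a luminescence read.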
ELG1 genotoxic = inducers of genotoxicity in HEK293T ELG1-luciferase cells; Potency, µM (series often up to 46 µM), inactives show at the highest dose activity change, positive = activation, usual class: activators; actives 1.3% (n = 330,000); HEK293T ELG1-luciferase reporter, luminescence, 16 h; also: % of control where 0% means no effect; nearly all actives have a fitted effect of over 60% in size
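Step 1: seed 2,000 HEK293T ELG1-luciferase cells per well. Step 2: add compound or DMSO, incubate 16 hr at 37 °C. Step 3: ONE-Glo, 30 min at room temperature, read luminescence.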
Rab9 promoter act = Rab9 promoter activation; Huh7 Rab9 promoter-luciferase reporter, luminescence, 24 h; Potency, µM (titrated, usually from 9.22 µM), for the others: at the top dose activation, negative = inhibition, actives largely listed as activators; actives 2.8% (n = 320,000); also: % of control where 0% means no effect; nearly all actives have a fitted effect of over 60% in size
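Huh7 reporter line, Rab9 promoter upstream of luciferase. Compound exposure 24 h at 37 °C in reduced-serum medium with 10% FBS. Read-out: luminescence.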
* = called active by the depositor; ? = inconclusive; . = no result shown; [ ] = remark or other dose. Calls follow the shape of the dose curve; as a rule, active = well fitted curve in the direction sought with a large enough effect; inconclusive = small, poorly fitted or top-dose-only effect, or another doubt; inactive = no such curve, though single readings can be large; an effect the other way counts as inactive or inconclusive. Potency is read from the fitted curve at half-maximal effect.

SMILES	FLuc modulator	SMN2 splice enh	NPC1 promoter act	ELG1 genotoxic	Rab9 promoter act
COc1ccc(/C=C/C(=O)Nc2ccc3c(c2)CCC3)cc1OC	19µM*	-36%	0%	0%	13%
CCOc1ccccc1C(=O)NCC(=O)OCC(=O)c1ccc2c(c1)OCCO2	?	-16%	14%	0%	5%
COc1ccc2cc(C3OCCO3)c(Cl)nc2c1	12µM*	.	2.5µM*	?	2.5µM*
Cc1cc(/C(N)=N/OC(=O)c2ccccc2Cl)no1	1.7µM*	.	1.1µM*	?	0.5µM*
Cc1ccc(-c2csc(N/N=C/c3ccco3)n2)c(C)c1	-13%	4µM*	14%	19%	18%
COc1ccc2nc(NC(=O)Cc3ccc(OC)c(S(=O)(=O)N4CCOCC4)c3)sc2c1	24µM*	-23%	11%	-1%	7%
Cc1ccc(C)c(NCCC#N)c1	-7%	8%	1%	-3%	-12%
C/C(=C\C(=O)c1ccccc1)Nc1ccc(Br)c(Cl)c1	21µM*	-2%	24%	13%	?
O=C1C2C(C(=O)N1/N=C/c1cccc([N+](=O)[O-])c1)C1C=CC2C12CC2 (configuration not stated)	7.6µM*	16%	?	?	?
O=C(Nc1nncs1)C1COc2ccccc2O1 (configuration not stated)	?	?	19%	15%	3%
CCOc1ccc(S(=O)(=O)NC(C)C(=O)NCc2cccnc2)cc1 (configuration not stated)	-2%	.	-2%	-8%	-1%
Cc1c(/C=C/C(=O)c2ccccc2O)cnn1C	1.3µM*	16µM*	3.5µM*	?	2.5µM*
CCCc1ccc(-c2cc(NC(=O)CSc3nnc(N)s3)n(-c3ccccc3)n2)cc1	0.21µM*	.	2.5µM*	?	1.3µM*
CCc1ccc(-c2csc(NC(=O)Oc3ccccc3)n2)cc1	6µM*	.	?	?	?
Cc1ccc(C(=O)NCCc2ccc(S(N)(=O)=O)cc2)cc1-n1cnc2cccnc21	0%	.	.	.	.
CCOC(=O)c1ccc(NC(=O)c2nn(CC)cc2Br)cc1	11µM*	?	?	?	?
COc1ccc(NC(=O)c2nc3ccccc3s2)cc1	1.1µM*	?	3.5µM*	1.3µM*	1.6µM*
CCSc1nnc(NC(=O)c2cccnc2)s1	?	?	?	?	29%
Cc1nc(SCC(=O)c2ccc(Cl)s2)c2oc3ccccc3c2n1	9.5µM*	12%	?	0%	?
O=[N+]([O-])c1cccc(N/N=C/c2ccc(N3CCOCC3)cc2)c1	11µM*	.	2.8µM*	?	3.2µM*
CC(C)NC(=O)N1CC[C@@]2(CCCN(C(=O)c3cnccn3)C2)C1	.	-2%	.	.	.
CCC(=O)N1CCCc2cc(S(=O)(=O)N3CCC(C(=O)Nc4ccc(C#N)cc4)CC3)ccc21	-9%	.	.	.	.
COC(=O)c1ccc2nc(-c3cccc(N)c3)cn2c1	0.6µM*	.	0.5µM*	?	1µM*
C/C=N\NC(=O)COc1cc(C)ccc1C	1%	-4%	0%	-2%	-5%
CN(Cc1nccs1)C(=O)c1ccc2nc(Cc3ccccc3F)oc2c1	3%	.	1%	-2%	0%
SMILES	FLuc modulator	SMN2 splice enh	NPC1 promoter act	ELG1 genotoxic	Rab9 promoter act
CCC1(C)N=C(c2ccc3c(c2)OCO3)CC(c2ccccc2O)N1 (configuration not stated)	7.6µM*	?	11%	10%	?
C=CCc1ccc(OCCOCCN(C)C)c(OC)c1	1%	4%	-2%	-4%	1%
O=C1C2C3C=CC(C3)C2C(=O)N1CCCCCCN1C(=O)C2C3C=CC(C3)C2C1=O (configuration not stated)	4.3µM*	.	-19%	?	4µM*
COc1ccc(-c2cc3cccc(OC)c3oc2=O)cc1	0.6µM*	.	0.45µM*	?	0.5µM*
CC(C)(C)c1ccc(C(=O)n2cnc3ccccc32)cc1	3.4µM*	.	-1%	11%	2%
Cc1cc(C)cc(C(=O)Nc2ccc(N3CCCC3)cc2)c1	1.9µM*	8.9µM*	2.2µM*	?	1µM*
CC(C)OCCCN1C(=O)c2[nH]nc(-c3ccccc3O)c2C1c1cccc(OCc2ccccc2)c1 (configuration not stated)	2%	-13%	.	.	.
COC(=O)c1ccc(NC(=S)NC2CC3CCC2C3)cc1 (configuration not stated)	21µM*	?	23%	6%	23%
Cc1ccc(C(=O)Nc2cccc(C(=O)NCc3ccccc3)c2)cc1	8.5µM*	-14%	13%	-8%	10%
O=C(NNC(=O)c1cccc2ccccc12)c1ccc(-c2ccccc2)cc1	2%	-32%	-3%	5%	-5%
COc1ccc2cc(C(=O)CS(=O)(=O)c3ccccc3)c(=O)oc2c1	0.95µM*	.	-11%	?	0%
O=C(Nc1cccc(F)c1)N1CC[C@@]2(CCCN(C(=O)c3csnn3)C2)C1	.	-16%	.	.	.
O=C(CN1CCN(c2ccccc2F)CC1)c1ccc(O)cc1O	-2%	.	-9%	1%	-5%
O=c1oc(CCO)cc2ccc(C#Cc3ccsc3)cc12	?	.	?	?	4µM*
COc1ccc(N2Cc3cccc(C(=O)Nc4ccc(F)cc4)c3C2=O)cc1	2%	-13%	.	.	.
Cc1cccc(NC(=O)Nc2ccc(Cl)cc2)n1	?	.	25%	16%	?
O=C1c2ccccc2NC(c2ccc(O)cc2)N1c1ccccc1 (configuration not stated)	-1%	.	19%	11%	?
COc1ccccc1C(=O)Nc1ccc2c(c1)nc(CN1CCCCC1)n2C	?	-12%	1%	1%	6%
CC1(C)CC(=O)c2cc(-c3nc(-c4ccc(Br)cc4)cs3)c(=O)n(-c3ccccc3)c2C1	-1%	-1%	.	.	.
COc1ccc(C(=O)NCC(=O)OCc2c(Cl)cccc2Cl)cc1OC	-12%	.	-2%	1%	-4%
CCC(C)(C)C1CCc2[nH]nc(C(=O)NC(C)C)c2C1 (configuration not stated)	-5%	.	-9%	-7%	-7%
N#C/C(C(=O)Oc1ccccc1)=C1\C=CC=CN1	19µM*	25%	3.5µM*	?	2.8µM*
O=C(COc1ccc(F)cc1)c1c(O)cc(O)cc1O	8.5µM*	.	?	?	?
NC(=O)c1c(NC(=O)c2ccc(F)cc2Cl)sc2c1CCC2	13µM*	.	?	-2%	?
CC(=O)c1cccc(OCc2cc(C(=O)N(C)Cc3cnccn3)no2)c1	?	.	?	?	2.5µM*
Cc1ccc(N/N=C2\CC(=O)c3ccccc32)cc1Cl	9.5µM*	.	2%	?	16%
Cc1ccc(-n2ncc3c(Nc4ccccc4C)ncnc32)cc1	3.4µM*	.	.	.	.
Clc1ccc(Cc2ccccn2)cc1	-1%	.	-1%	2%	1%
CCCc1nnc(NC(=O)CCC(=O)Nc2ccc(Cl)cc2)s1	-4%	.	-1%	?	5%
Cc1cccc(N2CCN(C(=O)c3oc(=O)c4ccccc4c3-c3ccccc3)CC2C)c1 (configuration not stated)	4%	-14%	.	.	.
